Hits are enriched below; roughly 8% of the tested compounds scored in any of these assays.
ELG1 repair inh: inhibitors of ELG1-dependent DNA repair in HEK293T cells. Potency, µM (series often up to 46.1 µM), inactives show at the highest dose activity change, negative = inhibition, most hits filed as inhibitors. AID 504467. 330,000 tested, 2.3% active. HEK293T ELG1-luciferase reporter, luminescence, 16 h; DNA damage induced by 5-fluorouridine; further: potency means the concentration at half of the fitted maximal effect; nearly all actives have a fitted effect of over 55% in size
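Overnight (16 hr) co-exposure of 2,000 cells/well to 5-fluorouridine and compound at 37 °C preceded detection. Luciferase was quantified via ONE-Glo luminescence; loss of signal denotes inhibition.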
Coupling enz: counter-screen for Giardia aldolase inhibitors: coupling enzyme system. coupling enzyme system counterscreen, AmpLite Red fluorescence. activity change, negative = inhibition, % at 58.2 µM, hits read low. 290,000 tested, 0.67% active. AID 2472; in the data active means activity change below about -30%
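First, compound is pin-transferred into glyceraldehyde-3-phosphate coupling-enzyme reagent at 57.5 uM final and held 10 min at RT. Next, substrate, coupling system and AmpLite Red are added. After 20 min RT, fluorescence (525/598 nm) is read.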
RORg inh: inhibitors of mouse ROR gamma transcriptional activity; P51450; 310,000 tested, 5.4% active; AID 2551; Drosophila S2 Gal4-RORgamma UAS-luciferase reporter, 20 h; Potency, µM (doses to about 53.6 µM), for inactives: top-dose activity change, negative = inhibition, usual class: inhibitors; further: potency means the concentration at half of the fitted maximal effect; nearly all actives have a fitted effect of over 60% in size
Target sequence (P51450 whole entry, looked up, the tested form may be a part): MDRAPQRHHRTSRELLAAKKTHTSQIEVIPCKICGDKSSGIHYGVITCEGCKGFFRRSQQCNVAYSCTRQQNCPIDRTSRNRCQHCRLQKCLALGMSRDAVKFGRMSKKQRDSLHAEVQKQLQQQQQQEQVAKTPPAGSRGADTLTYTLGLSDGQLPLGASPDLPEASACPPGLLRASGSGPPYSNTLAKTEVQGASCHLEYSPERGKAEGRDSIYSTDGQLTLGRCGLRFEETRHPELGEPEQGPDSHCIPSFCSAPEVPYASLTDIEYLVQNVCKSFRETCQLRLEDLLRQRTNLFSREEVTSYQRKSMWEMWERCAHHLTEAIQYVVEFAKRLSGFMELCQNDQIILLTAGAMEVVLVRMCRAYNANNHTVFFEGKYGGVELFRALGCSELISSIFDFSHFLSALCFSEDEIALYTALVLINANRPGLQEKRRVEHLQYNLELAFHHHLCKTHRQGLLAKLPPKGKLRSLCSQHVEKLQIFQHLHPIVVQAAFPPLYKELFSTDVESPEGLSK
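In this cell-based reporter format, copper sulfate (700 uM final) drives Gal4–ROR gamma fusion expression from a metallothionein promoter in Drosophila Schneider cells; compounds preincubated 1 hr, reporter read after 20 hr at ambient temperature.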
TSHR antag: blocks TSH signaling through the human TSH receptor | AID 504810 | 330,000 tested, 0.2% active | activity change, negative = inhibition, % at 11.5 µM | P16473 | TSHR-expressing cells, TSH-stimulated cAMP HTRF, 2 h; active compounds read low;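 active means activity change below a set negative limit, meaning inhibition stronger than a set level, cut at about -70% in these data; inconclusive means activity change between two set negative limits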
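Read-out is FRET at 665 nm (cryptate excitation 337 nm) from a cryptate-tagged anti-cAMP antibody, competed by cell cAMP against cAMP-d2. Compounds are tested on freshly harvested TSHR cells challenged with 4nM TSH (EC80) for 2 hours at 37 deg C.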
Gal4-VP16 FLuc: Gal4-VP16 reporter inhibition counter-screen | 310,000 tested, 3.5% active | Potency, µM (titrated, usually from 53.6 µM), without a hit: at the top dose activity, negative = inhibition, actives largely listed as inhibitors | Drosophila S2 Gal4-VP16 UAS-luciferase, luminescence, 20 h;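 further: Gal4-VP16 expression switched on by copper sulfate through the metallothionein promoter; potency means the concentration at half of the fitted maximal effect; nearly all actives have a fitted effect of over 50% in size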
An asterisk follows results filed as active; ? = inconclusive; · = not tested or not shown; ! = not active in a repeat; [ ] = dose if it differs, or a comment. Unless noted, the call rests on the fitted dose curve; in most records, active means well fitted curve in the direction sought with a large enough effect; inconclusive means small, poorly fitted or top-dose-only effect, or another doubt; inactive means no such curve, though single readings can be large; an effect the other way counts as inactive or inconclusive. On the % scale 0 is the no-effect control and ±100 the full control effect.

SMILES	ELG1 repair inh	Coupling enz	RORg inh	TSHR antag	Gal4-VP16 FLuc
Cc1ccc(-c2cc(-c3ccccc3)cc(-c3ccccc3)[n+]2-c2ccccc2)cc1	?	·	·	-94.0*	·
CC(C)c1ccc2c(c1O)CCC1C3=C(CC[C@]21C)C(=O)OC3 (stereo not given in full)	·	-8.1	?	·	-27.9%
COC(=O)[C@]12OC[C@]34C([C@@H](O)[C@@H]1O)[C@]1(C)CC(=O)C(O)=C(C)[C@@H]1C[C@H]3OC(=O)[C@H](O)[C@@H]24 (stereo not given in full)	?	1.0	0.562µM*	-3.4	0.224µM*
O=C(Cl)OCc1ccccc1	·	·	-22.2%	·	-0.1%
CN1[C@@H]2CC[C@H]1CC(O[C@@H](c1ccccc1)c1ccc(Cl)cc1)C2 (stereo not given in full)	·	-7.3	12.6µM*	·	14.1µM*
CON(C)C(=O)Nc1ccc(Br)c(Cl)c1	·	-0.5	17.8%	·	-10.1%
O=C(c1cccc(Cl)c1)C1CCCN(Cc2ccon2)C1 (stereo not given)	0.58µM*	0.2	2.6%	2.5	-21.5%
CC(C)C(=O)c1cn(Cc2ccc(C#N)cc2)c2ccccc12	18.4µM*	0.4	?	-0.2	-3.2%
CCCCCn1c(=O)c(C(=O)NCc2ccncc2)c(O)c2ccccc21	-29.0%	-13.3	3.55µM*	10.1	4.47µM*
CN1C(=O)CCS(=O)(=O)[C@@H]1c1ccc(Cl)cc1	·	-0.3	12.2%[16.9 µM]	·	11.3%[17 µM]
O=c1c(O)c(-c2ccc(O)c(O)c2)oc2cc(O)cc(O)c12	?	-0.8	9.2%	-15.3	-10.5%
Nc1c(C(=O)OCc2ccccc2)c2nc3ccccc3nc2n1Cc1cccs1	20.6µM*	-0.8	?	-8.4	-9.3%
O=C(O)CBr	·	·	-0.9%	·	5.9%
Cc1cccc(CCNCc2cc3cccc(C)c3[nH]c2=O)c1	5.1%	-0.4	?	4.4	7.94µM*
CCCCn1c(=O)c(C=Nc2ccc(Cl)cc2)c(O)n(Cc2ccco2)c1=O	-14.6%	-1.0	37.2%	-2.9	-19.0%
COc1cc2c(cc1OC)[C@@H]1C(=O)c3ccc(OC)c(CC=C(C)C)c3OC1CO2 (stereo not given in full)	·	-10.9	7.94µM*	·	1.41µM*
CCCn1c(=O)n(C)c(=O)c2c(SCC(=O)NC34CC5CC(CC(C5)C3)C4)nc(CC(C)C)nc21	23.1µM*	-1.1	-15.4%	-0.7	-3.6%
Cc1cc(OC(=O)N(C)C)nn1C(=O)N(C)C	·	-0.7	-1.1%	·	3.6%
CCOC(=O)c1ncn2c1CN(C)C(=O)c1cc(N=[N+]=[N-])ccc1-2	·	-3.9	-6.7%	·	2.3%
CCC(C)n1c(O)c(/C=N/Nc2ccccc2)c(=O)[nH]c1=S (stereo not given)	9.7%	0.3	14.1µM*	-7.9	6.31µM*
O=C(c1cccc(Cl)c1)C1CCCN(Cc2cccc3cnccc23)C1 (stereo not given)	?	-2.9	7.08µM*	1.2	-27.8%
COC(=O)C(O)C(O)(CCC(C)C)C(=O)OC1C(OC)=CC23CCCN2CCc2cc4c(cc2C13)OCO4 (stereo not given)	·	1.0	0.126µM*	·	?
CN(C)C(=S)SC(=S)N(C)C	·	-1.2	6.31µM*	·	?
O=[N+]([O-])C(Br)(CO)CO	·	·	-40.1%[10 µM]	·	?
O[C@@H]1[C@@H]2O[P@@](O)(=S)OC[C@H]2O[C@H]1n1cnc2cc(Cl)c(Cl)cc21	·	11.6	-2.6%	·	-7.7%
SMILES	ELG1 repair inh	Coupling enz	RORg inh	TSHR antag	Gal4-VP16 FLuc
COc1cc(-n2c(=S)[nH]c3ccccc3c2=O)c(Cl)cc1Cl	3.4%	0.1	2.82µM*	1.5	5.62µM*
CCOC(=O)N1C(C)CN(/[N+]([O-])=N/Oc2ccc([N+](=O)[O-])cc2[N+](=O)[O-])CC1C (stereo not given)	·	4.8	11.2µM*	·	?
CCn1ccnc1CN1CCCC(C(=O)c2cc(C)c(OC)c(C)c2)C1 (stereo not given)	?	1.3	2.51µM*	5.8	11.2µM*
Cc1ccc(C(C)C)c(OCCn2c(=O)oc3ccccc32)c1	22.5%	-1.3	10µM*	-25.3	?
Oc1cccc2nc3ccccc3nc12	-11.0%	-23.9	?	-17.2	5.01µM*
CCOC(=O)c1c(C)c(P(=S)(N2CCOCC2)N2CCOCC2)n(C)c1C	16.4µM*	0.5	-1.3%	-1.6	-4.3%
C=CC[C@@H](CC(=O)N(CCO)Cc1ccccc1)C(=O)NC[C@H](OC(=O)[C@@H](CC=C)CC(=O)OC(C)(C)C)c1ccccc1	20.6µM*	·	·	-11.6	·
C=C1[C@@H]2C[C@]3(C(CC2=O)[C@]24C5C[C@H]3[C@H]2N(CC)C[C@]5(C)CC[C@@H]4O)[C@@H]1O (stereo not given in full)	·	0.4	-23.0%	·	-4.5%
OC[C@H]1O[C@@H](n2cnc3cc(Cl)c(Cl)cc32)[C@H](O)[C@H]1O	·	-2.0	?	·	7.94µM*
COC(=O)C12CC3=C[C@H](CC3=O)Cc3ccccc3[C@@H]1CNC2=O (stereo not given in full)	·	0.3	-25.7%	·	3.9%
BrC(Br)Br	·	·	-0.5%	·	-6.2%
ClC1=C(Cl)C(Cl)(Cl)C(Cl)=C1Cl	·	·	17.8µM*	·	?
CCCCCCn1c(=O)c(C(=O)Nc2nc(CC(=O)OCC)cs2)c(O)c2ccccc21	1.64µM*	0.1	-17.6%	13.4	-6.9%
Cc1ccc(C(C)C)c(OCC(=O)N2CCN(Cc3nc4cc([N+](=O)[O-])ccc4n3C)CC2)c1	20.6µM*	-0.4	33.9%	-7.4	-22.1%
CC(C)(C)P(=O)(NCc1ccccc1)c1ccccc1 (stereo not given)	-17.6%	1.1	-10.2%	0.8	-4.0%
[N-]=[N+]=[N-]	·	·	17.9%	·	6.4%
CCn1ccnc1CN1CCCC(C(=O)c2cc(Cl)ccc2OC)C1 (stereo not given)	9.5%	-2.9	21.2%	15.0	-27.1%
NC(=O)c1sc2nc3c(c(-c4cccs4)c2c1N)CCCC3	2.31µM*	-1.6	19.3%	-6.0	1.3%
O=C(c1ccc(Cl)cc1)C1CCCN(Cc2cccc3cnccc23)C1 (stereo not given)	?	0.9	?	-6.5	35.5µM*
CN1CCc2cc3c(c4c2C1Cc1ccccc1-4)OCO3 (stereo not given)	?	-34.7*	?	-49.0	7.1%
Cl/C=C/Cl	·	·	-1.6%	·	-26.1%
CCN(CC)CCCCN1c2ccccc2Oc2ccc(Cl)cc21	·	6.7	-31.9%	·	-5.9%
O=C1C=C2C(=CCOC2O)O1 (stereo not given)	·	0.1	1.12µM*	·	0.891µM*
C/C1=C/C(=O)O[C@@H]2C[C@@H](CC[C@H](C)/C=C\CC1)O[C@@](O)(C1CSC(=O)N1)C2 (stereo not given in full)	·	-0.7	-9.4%	·	5.9%
CC(C)[C@H](CO)Nc1nc(Nc2cccc(Cl)c2)c2ncn(C(C)C)c2n1	·	0.1	14.1µM*	·	-0.2%
CC(=O)c1ccc(OC(=O)N(C)c2ccccc2)cc1	?	-1.6	?	-3.9	-17.0%
CC(=O)c1cn(CCCOc2ccccc2)c2ccccc12	-7.4%	-12.7	?	-6.2	6.31µM*
CC(C)Oc1cccc(C(=O)C2CCCN(Cc3ccon3)C2)c1 (stereo not given)	12.8%	-1.2	16.3%	-5.9	-9.2%
CCCCn1c(=O)c(C(=O)Nc2ccccc2N)c(O)c2ccccc21	-14.7%	-0.5	5.62µM*	-5.4	7.08µM*
